Assay results as given in the supplement of paper PMC11732987, “Enantioselective OTUD7B fragment discovery through chemoproteomics screening and high-throughput optimisation” (Communications Chemistry, 2025).

Tests used:
Assay in all cases: log2 ratio of Biotin-Ahx-Ub-VS probe labelling (fragment/DMSO); higher = less target engagement (more negative = stronger competition), active = hit call of the paper (q ≤ 0.05, log2 ratio ≤ -1)
Settings in all cases: compound concentration: 200 uM; treatment time: 3 h
USP42 = target: T1, USP42 (UniProt Q9H9J4)
T1 sequence (whole entry): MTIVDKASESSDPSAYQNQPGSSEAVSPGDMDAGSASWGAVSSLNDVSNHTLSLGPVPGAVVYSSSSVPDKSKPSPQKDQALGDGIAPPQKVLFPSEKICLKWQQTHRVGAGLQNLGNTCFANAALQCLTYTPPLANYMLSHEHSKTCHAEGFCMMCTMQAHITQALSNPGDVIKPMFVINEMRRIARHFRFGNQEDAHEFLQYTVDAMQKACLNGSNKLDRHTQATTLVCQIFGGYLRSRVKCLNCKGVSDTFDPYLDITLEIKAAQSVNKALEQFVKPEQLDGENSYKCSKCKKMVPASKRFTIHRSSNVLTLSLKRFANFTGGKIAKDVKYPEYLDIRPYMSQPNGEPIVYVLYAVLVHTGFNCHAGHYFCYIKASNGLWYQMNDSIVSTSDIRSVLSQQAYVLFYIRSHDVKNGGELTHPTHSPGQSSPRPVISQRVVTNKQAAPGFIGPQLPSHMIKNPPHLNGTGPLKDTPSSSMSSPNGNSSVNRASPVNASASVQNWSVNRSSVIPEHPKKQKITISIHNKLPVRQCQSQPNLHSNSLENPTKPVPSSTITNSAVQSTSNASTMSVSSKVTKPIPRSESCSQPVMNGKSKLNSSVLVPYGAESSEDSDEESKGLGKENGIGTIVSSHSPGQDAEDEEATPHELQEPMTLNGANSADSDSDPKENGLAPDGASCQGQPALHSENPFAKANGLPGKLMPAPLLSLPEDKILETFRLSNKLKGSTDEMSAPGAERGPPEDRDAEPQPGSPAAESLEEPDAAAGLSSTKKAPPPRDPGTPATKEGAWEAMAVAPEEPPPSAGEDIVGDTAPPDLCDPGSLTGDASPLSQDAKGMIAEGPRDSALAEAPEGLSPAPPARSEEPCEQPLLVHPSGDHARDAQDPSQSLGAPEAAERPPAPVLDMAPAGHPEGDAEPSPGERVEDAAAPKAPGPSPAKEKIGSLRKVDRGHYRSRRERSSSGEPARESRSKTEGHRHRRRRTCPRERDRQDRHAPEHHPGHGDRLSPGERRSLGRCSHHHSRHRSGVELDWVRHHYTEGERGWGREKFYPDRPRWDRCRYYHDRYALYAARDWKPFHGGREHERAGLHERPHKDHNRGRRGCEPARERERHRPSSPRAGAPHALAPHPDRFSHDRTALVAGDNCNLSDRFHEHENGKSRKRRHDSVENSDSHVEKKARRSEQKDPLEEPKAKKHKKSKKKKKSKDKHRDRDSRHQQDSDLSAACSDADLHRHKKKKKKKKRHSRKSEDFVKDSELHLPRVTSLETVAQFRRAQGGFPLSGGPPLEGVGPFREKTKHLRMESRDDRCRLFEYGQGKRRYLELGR
How it was run: (§1)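 HEK293T lysate, 495 µg per sample in Tris/CHAPS/IGEPAL buffer with protease inhibitors, was treated in triplicate with fragment at 200 µM or vehicle for 3 h and then with Biotin-Ahx-Ub-VS at 0.5 µM final for 1 h. Labelled DUBs were NeutrAvidin-enriched, digested with LysC and trypsin, and run by diaPASEF LC-MS/MS. Spectronaut label-free quantities were global-median-normalised, and values are average log2 fragment/vehicle ratios by unpaired t-test on proteins with ≥2 unique peptides.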

USP46 = USP46 (UniProt P62068)
How it was run: as §1

USP47 = target: T2, USP47 (UniProt Q96K76)
T2 sequence (whole entry): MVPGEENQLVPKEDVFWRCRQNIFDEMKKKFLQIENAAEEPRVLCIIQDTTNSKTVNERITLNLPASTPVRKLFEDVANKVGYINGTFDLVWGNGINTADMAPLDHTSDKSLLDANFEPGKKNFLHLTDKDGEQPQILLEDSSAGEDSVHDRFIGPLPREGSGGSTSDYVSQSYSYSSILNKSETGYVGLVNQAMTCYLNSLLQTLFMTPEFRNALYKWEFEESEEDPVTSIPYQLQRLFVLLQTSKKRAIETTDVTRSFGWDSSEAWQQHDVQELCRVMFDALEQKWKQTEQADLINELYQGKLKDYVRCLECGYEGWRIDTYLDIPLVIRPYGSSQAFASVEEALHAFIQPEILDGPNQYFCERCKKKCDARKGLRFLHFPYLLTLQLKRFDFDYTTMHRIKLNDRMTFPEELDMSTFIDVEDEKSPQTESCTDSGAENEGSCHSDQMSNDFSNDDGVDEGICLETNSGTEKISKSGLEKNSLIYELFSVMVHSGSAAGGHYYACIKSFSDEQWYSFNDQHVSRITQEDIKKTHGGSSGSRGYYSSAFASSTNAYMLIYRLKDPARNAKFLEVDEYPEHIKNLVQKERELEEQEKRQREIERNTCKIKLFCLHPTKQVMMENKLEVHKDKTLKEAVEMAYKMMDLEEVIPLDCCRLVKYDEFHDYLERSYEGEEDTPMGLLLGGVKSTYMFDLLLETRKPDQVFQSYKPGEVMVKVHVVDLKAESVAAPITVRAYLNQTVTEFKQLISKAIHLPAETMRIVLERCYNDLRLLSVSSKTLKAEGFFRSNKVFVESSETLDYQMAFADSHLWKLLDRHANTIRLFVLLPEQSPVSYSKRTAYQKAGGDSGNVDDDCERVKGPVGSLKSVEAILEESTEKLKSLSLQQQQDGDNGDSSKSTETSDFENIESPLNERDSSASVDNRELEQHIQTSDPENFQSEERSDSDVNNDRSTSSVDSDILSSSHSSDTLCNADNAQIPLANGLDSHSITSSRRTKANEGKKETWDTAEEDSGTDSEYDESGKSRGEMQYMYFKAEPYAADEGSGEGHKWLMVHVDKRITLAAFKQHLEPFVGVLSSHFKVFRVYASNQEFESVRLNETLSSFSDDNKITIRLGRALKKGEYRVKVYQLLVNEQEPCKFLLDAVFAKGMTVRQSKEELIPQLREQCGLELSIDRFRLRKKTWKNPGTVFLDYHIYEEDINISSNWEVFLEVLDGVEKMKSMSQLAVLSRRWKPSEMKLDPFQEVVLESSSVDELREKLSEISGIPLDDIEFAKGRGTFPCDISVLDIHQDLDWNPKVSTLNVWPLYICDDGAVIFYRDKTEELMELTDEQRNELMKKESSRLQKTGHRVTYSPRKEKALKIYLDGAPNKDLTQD
How it was run: as §1

USP48 = target: T3, USP48 (UniProt Q86UV5)
T3 sequence (whole entry): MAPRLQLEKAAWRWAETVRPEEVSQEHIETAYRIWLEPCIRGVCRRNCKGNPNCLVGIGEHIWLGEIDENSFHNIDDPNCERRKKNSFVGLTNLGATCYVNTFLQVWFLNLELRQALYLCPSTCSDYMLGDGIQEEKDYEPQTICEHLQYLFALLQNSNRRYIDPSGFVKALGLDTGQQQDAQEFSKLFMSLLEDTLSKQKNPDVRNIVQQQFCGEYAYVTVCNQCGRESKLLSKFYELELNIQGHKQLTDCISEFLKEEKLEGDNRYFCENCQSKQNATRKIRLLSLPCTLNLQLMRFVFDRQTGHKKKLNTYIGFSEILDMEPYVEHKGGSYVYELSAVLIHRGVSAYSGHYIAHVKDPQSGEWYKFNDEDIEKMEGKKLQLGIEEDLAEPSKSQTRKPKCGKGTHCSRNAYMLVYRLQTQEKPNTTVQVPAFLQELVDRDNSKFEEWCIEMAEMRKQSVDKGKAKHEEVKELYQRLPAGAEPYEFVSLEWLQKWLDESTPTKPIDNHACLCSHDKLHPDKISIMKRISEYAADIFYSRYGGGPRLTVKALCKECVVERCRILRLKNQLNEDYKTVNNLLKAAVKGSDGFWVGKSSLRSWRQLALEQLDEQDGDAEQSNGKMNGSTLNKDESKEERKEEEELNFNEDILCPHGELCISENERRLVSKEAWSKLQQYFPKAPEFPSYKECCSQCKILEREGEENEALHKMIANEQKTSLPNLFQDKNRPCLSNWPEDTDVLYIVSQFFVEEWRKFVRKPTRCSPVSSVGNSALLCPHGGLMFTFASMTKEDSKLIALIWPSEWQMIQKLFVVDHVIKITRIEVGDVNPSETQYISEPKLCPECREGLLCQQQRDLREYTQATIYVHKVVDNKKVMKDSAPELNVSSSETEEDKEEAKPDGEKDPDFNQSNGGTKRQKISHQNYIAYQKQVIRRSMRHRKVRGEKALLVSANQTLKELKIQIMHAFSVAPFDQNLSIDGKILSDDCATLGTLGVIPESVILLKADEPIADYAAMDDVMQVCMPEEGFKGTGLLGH
How it was run: as §1

USP5 = target: T4, USP5 (UniProt P45974)
T4 sequence (whole entry): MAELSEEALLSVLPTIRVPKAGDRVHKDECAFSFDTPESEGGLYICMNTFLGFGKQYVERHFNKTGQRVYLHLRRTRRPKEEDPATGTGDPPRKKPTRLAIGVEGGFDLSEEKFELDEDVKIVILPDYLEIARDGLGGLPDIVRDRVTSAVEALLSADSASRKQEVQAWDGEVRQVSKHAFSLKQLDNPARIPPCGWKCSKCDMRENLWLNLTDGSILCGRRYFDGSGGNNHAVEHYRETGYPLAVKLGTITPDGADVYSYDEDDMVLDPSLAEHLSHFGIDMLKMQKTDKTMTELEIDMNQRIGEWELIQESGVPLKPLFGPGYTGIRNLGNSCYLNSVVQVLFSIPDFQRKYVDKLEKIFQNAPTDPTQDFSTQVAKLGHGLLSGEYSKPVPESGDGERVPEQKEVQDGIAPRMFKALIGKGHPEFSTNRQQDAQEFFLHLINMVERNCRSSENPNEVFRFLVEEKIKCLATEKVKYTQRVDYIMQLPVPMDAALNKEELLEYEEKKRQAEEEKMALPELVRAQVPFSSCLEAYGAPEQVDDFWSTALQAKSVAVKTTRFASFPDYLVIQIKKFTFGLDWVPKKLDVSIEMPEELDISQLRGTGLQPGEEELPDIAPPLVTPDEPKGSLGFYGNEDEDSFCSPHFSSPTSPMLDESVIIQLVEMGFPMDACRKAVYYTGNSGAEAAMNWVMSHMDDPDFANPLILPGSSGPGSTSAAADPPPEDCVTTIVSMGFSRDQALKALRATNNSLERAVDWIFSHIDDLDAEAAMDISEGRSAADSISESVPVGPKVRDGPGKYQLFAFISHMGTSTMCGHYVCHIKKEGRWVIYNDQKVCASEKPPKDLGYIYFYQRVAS
How it was run: as §1

USP54 = USP54 (UniProt Q70EL1)
How it was run: as §1

USP7 = USP7 (UniProt Q93009)
How it was run: as §1

USP8 = target: T5, USP8 (UniProt P40818)
T5 sequence (whole entry): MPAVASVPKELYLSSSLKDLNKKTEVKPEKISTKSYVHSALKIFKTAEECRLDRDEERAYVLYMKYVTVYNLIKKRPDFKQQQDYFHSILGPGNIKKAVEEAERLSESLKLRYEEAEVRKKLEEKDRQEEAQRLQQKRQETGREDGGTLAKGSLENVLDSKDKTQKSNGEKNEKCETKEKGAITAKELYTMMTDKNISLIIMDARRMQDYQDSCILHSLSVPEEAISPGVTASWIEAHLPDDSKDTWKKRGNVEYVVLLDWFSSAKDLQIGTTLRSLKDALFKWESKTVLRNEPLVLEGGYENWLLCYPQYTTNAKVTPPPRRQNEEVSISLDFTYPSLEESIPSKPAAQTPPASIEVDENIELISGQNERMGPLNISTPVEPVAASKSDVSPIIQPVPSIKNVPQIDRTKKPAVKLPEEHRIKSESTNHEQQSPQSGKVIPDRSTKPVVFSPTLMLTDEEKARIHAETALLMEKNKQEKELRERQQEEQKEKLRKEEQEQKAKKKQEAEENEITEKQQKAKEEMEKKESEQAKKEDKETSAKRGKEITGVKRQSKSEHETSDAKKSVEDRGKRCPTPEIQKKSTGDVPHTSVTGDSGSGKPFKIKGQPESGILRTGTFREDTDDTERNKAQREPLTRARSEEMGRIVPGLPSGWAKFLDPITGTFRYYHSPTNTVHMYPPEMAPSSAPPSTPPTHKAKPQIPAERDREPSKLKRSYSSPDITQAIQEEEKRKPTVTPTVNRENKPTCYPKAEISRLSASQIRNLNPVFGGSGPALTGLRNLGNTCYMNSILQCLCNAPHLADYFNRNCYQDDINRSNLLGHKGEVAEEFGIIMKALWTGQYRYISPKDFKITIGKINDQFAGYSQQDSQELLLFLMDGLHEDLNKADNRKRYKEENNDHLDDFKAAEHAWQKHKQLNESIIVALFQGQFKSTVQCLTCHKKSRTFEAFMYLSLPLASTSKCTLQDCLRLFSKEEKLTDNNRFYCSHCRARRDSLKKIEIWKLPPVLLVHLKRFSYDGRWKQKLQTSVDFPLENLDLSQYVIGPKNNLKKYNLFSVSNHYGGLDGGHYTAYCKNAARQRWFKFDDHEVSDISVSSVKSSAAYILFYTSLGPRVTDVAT
How it was run: as §1

Measured: log2 ratio of Biotin-Ahx-Ub-VS probe labelling

Chain of USP46 (P62068 whole entry): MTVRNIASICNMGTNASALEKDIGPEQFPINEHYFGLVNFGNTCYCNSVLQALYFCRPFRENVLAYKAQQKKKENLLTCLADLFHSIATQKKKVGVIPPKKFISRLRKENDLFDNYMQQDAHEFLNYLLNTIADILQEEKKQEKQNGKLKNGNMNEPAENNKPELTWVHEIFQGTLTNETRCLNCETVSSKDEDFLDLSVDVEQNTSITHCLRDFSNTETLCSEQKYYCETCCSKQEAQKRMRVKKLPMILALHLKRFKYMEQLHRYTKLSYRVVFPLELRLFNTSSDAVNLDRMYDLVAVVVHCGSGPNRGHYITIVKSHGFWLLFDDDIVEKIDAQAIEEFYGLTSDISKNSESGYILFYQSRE
Chain of USP7 (Q93009 whole entry, looked up): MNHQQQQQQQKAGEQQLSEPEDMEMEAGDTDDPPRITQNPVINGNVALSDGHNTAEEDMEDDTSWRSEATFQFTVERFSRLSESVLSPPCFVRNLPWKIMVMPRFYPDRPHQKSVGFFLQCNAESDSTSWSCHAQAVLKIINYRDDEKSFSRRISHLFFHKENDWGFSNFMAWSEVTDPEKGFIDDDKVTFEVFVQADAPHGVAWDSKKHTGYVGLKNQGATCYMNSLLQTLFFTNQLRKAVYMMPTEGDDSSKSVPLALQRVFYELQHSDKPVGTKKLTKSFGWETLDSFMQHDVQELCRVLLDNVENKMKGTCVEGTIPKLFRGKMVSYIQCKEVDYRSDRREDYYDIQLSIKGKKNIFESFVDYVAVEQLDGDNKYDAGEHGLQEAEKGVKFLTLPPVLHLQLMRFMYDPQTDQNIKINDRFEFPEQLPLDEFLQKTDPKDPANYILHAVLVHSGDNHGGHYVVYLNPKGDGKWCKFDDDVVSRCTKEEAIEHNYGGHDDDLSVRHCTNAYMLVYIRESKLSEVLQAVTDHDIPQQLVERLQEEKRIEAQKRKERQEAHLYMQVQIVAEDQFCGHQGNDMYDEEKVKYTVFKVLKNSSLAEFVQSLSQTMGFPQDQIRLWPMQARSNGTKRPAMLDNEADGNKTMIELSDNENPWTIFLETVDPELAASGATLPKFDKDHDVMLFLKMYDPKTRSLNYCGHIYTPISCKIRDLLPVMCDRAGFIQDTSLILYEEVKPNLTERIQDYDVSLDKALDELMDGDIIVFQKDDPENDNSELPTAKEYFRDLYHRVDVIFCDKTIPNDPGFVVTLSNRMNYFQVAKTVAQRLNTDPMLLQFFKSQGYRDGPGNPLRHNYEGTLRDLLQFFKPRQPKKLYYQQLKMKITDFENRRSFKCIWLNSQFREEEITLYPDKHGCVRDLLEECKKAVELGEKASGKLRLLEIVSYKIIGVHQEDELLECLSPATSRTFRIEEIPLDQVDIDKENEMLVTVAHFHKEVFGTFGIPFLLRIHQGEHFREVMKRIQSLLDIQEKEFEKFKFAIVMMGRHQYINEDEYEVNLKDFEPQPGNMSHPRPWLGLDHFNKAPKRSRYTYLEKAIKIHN
Chain of USP54 (Q70EL1 whole entry): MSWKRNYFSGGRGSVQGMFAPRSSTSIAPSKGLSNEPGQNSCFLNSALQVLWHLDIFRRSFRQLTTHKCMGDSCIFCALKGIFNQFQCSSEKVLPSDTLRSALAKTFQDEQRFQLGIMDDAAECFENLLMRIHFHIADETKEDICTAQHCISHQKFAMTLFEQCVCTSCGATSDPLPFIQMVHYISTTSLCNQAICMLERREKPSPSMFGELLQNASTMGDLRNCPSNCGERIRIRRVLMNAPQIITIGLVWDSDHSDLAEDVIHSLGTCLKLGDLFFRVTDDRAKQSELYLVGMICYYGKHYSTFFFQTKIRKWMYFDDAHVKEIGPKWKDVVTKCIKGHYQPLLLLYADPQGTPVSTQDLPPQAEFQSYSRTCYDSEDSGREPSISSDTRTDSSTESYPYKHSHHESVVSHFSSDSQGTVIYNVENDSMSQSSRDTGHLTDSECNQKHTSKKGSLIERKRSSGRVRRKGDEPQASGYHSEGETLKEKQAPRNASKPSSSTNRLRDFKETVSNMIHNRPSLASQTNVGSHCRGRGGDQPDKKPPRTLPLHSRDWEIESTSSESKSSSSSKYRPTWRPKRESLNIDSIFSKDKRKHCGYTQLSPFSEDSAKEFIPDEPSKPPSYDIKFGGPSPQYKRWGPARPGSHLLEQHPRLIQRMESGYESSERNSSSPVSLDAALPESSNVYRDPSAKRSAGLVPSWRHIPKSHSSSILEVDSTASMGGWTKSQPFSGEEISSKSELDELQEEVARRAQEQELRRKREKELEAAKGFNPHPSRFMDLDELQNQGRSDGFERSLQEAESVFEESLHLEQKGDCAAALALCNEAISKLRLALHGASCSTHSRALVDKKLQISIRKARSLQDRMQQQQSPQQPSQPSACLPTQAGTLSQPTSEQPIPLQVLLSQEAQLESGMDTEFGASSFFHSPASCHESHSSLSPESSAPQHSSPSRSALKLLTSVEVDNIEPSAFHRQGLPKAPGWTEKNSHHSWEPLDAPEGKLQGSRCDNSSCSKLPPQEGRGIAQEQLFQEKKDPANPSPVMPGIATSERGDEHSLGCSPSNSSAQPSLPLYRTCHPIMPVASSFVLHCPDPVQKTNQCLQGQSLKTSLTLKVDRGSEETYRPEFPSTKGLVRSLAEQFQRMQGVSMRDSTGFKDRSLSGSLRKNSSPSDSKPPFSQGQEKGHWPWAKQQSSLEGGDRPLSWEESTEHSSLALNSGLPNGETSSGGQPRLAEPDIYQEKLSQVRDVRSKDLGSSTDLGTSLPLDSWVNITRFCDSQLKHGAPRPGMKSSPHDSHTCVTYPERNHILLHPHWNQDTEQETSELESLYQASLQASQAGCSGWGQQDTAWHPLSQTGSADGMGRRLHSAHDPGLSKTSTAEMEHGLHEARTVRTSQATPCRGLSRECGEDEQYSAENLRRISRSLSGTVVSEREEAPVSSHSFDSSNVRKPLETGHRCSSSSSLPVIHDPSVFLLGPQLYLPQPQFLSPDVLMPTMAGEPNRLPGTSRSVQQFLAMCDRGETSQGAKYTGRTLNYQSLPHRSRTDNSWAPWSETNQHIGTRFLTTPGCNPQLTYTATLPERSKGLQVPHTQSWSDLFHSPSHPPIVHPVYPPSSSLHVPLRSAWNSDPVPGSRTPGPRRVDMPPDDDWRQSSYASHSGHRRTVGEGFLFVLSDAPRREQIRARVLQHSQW

O=C(CN1CCN(C(=O)CCl)CC1)Nc1cccc(F)c1
inactive: USP42 -0.241 | USP46 -0.173 | USP47 -0.178 | USP48 -0.419 | USP5 0.215 | USP54 0.835 | USP7 -0.436 | USP8 -0.23
